A selection: hits, their analogues and other compounds. The true share with any hit is near 10%.
BAZ2B inh = inhibitors of human BAZ2B bromodomain; Q9UIF8; AlphaScreen BAZ2B-H3K14Ac peptide displacement; Potency, µM (top dose mostly 114 µM), most hits filed as inhibitors; 360,000 compounds, 4.4% hits; also: nearly all actives have a fitted effect of over 60% in size
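Inhibition is scored as reduced AlphaScreen emission. The BAZ2B/b-H3(5-23)K14Ac complex (50 nM each) in PBS pH 7.4, 0.01% Tween-20 meets compound (up to 110 uM) for 30 min at RT before bead addition.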
HP1b binding inh = blocks HP1-beta chromodomain binding to methylated histone tails | P83916 | AlphaScreen HP1-beta / biotin-H3K9me3 peptide binding | Potency, µM (titrated, usually from 114 µM), hits mostly inhibitors | 390,000 compounds, 0.56% hits | AID 540317; also: nearly all actives have a fitted effect of over 70% in size
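HP1-beta protein (50 nM final) preincubated 30 min at room temperature with biotinylated H3(1-18)K9me3 peptide (50 nM) in PBS pH 7.4, 0.01% Tween-20, then compound added for 30 min. AlphaScreen streptavidin donor/nickel chelate acceptor beads (10 ug/mL final), 30 min dark, luminescence read.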
JMJD2A Tudor inh = inhibitors of human JMJD2A Tudor domain; O75164; 390,000 compounds, 4.4% hits; AID 504339; AlphaScreen JMJD2A-Tudor / H3K4me3 peptide binding; Potency, µM (doses to about 114 µM), hits mostly inhibitors; also: nearly all actives have a fitted effect of over 50% in size
Target sequence (O75164 whole entry, looked up, the tested form may be a part): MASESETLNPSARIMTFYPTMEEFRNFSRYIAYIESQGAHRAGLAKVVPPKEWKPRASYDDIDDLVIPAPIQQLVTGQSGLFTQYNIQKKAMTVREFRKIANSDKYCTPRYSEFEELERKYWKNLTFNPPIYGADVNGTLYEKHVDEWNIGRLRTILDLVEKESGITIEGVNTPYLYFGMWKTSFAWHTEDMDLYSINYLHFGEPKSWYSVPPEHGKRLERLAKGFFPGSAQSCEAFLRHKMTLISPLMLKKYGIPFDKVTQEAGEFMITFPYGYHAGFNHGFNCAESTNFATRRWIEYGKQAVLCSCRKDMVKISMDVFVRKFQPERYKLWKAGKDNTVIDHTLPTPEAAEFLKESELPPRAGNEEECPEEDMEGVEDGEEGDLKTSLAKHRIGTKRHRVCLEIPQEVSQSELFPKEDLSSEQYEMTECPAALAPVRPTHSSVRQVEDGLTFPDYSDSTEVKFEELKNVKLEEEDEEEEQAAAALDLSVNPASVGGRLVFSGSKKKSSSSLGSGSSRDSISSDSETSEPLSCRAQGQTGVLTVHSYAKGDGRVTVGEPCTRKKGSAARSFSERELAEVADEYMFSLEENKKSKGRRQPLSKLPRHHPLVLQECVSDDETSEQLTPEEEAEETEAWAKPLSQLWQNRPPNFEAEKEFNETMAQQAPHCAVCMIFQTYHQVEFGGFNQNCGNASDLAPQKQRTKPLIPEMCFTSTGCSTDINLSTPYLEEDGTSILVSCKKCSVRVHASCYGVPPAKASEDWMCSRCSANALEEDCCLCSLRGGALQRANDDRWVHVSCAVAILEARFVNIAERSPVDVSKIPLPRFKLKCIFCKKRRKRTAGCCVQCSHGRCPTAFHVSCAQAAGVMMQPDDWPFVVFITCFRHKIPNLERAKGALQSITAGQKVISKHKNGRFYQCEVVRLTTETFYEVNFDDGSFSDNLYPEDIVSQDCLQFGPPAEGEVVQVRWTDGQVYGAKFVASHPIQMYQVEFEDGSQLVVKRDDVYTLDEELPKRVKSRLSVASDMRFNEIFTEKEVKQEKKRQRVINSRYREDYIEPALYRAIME
G9a block = G9a (human) methyltransferase inhibition; G9a H3K9 monomethylation, AlphaScreen, 2 h; Potency, µM (doses to about 102 µM), most hits filed as inhibitors; 350,000 compounds, 8.8% hits; AID 504332; also: nearly all actives have a fitted effect of over 75% in size
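Signal arises when biotinylated H3K9 peptide, once monomethylated, bridges streptavidin donor and antibody-captured acceptor beads. Enzyme at 20 nM was preincubated 15 min with test compounds; peptide 500 nM and SAM 20 uM then reacted for 2 h.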
GLS inhibitor = blocks human kidney-isoform glutaminase activity. AID 624170. 410,000 compounds, 0.21% hits. Potency, µM (titrated, usually from 45.5 µM), hits mostly inhibitors. GLS enzymatic activity, qHTS titration. O94925
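Compounds were pin-transferred onto hKGA, after which L-glutamine (1 mM solution) and a detection mix of glutamate oxidase, HRP and Amplex Red were added. Initial and 30 min RT fluorescence reads were collected.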
Numbers stand for hits; [ ] = remark or other dose. Calls follow the shape of the dose curve; as a rule, active = well fitted curve in the direction sought with a large enough effect; inconclusive = small, poorly fitted or top-dose-only effect, or another doubt; inactive = no such curve, though single readings can be large; an effect the other way counts as inactive or inconclusive.

How did COc1cccc(Nc2nc(C(N)C3CCCCC3)cs2)n1 (stereo not drawn) do in these assays?
GLS inhibitor: inactive

What do the screens show for `Nc1nc(NCc2ccco2)nc(N2CCCCCC2)c1[N+](=O)[O-]`?
BAZ2B inh: 50µM; HP1b binding inh: inconclusive; JMJD2A Tudor inh: 56µM; G9a block: inconclusive; GLS inhibitor: inactive

What do the screens show for `Cc1cc(C(=O)N/N=C/c2cc(Br)cc([N+](=O)[O-])c2O)c2ccccc2n1`?
BAZ2B inh: 50µM; HP1b binding inh: inconclusive; JMJD2A Tudor inh: inconclusive; G9a block: inconclusive; GLS inhibitor: inactive

What do the screens show for `O=C(c1nnsc1S(=O)(=O)c1ccc(Cl)cc1)N1CCOCC1`?
BAZ2B inh: inactive; HP1b binding inh: inactive; JMJD2A Tudor inh: inactive; G9a block: 50.1µM; GLS inhibitor: inactive

Results for O=C1OC(c2ccccc2)(c2ccc3cc(O)ccc3c2)c2ccccc21 (stereo not drawn) ?
HP1b binding inh: inactive; JMJD2A Tudor inh: inconclusive; GLS inhibitor: inactive

Results for COc1cc(CN2CCCC(C)C2)cc([N+](=O)[O-])c1O (stereo not drawn) ?
BAZ2B inh: inactive; HP1b binding inh: inactive; JMJD2A Tudor inh: inactive; G9a block: inactive; GLS inhibitor: inactive

Results for C=CCn1c(CNS(=O)(=O)c2ccc(F)cc2)n[nH]c1=S ?
BAZ2B inh: inactive; HP1b binding inh: inactive; JMJD2A Tudor inh: 13µM; G9a block: inactive[12.7 µM]; GLS inhibitor: inactive

Results for Cc1ccc2nc(N(Cc3cccnc3)C(=O)c3ccco3)sc2c1 ?
BAZ2B inh: inactive; HP1b binding inh: inactive; JMJD2A Tudor inh: inactive; G9a block: inactive; GLS inhibitor: inactive

What do the screens show for `CC(=O)c1ccc(NC(=O)Cn2c(-n3nc(C)cc3C)nc(C)c(C)c2=O)cc1`?
BAZ2B inh: inactive; HP1b binding inh: inactive; JMJD2A Tudor inh: inactive; G9a block: 4µM; GLS inhibitor: inactive

How did Cn1cnc([N+](=O)[O-])c1SCCO do in these assays?
BAZ2B inh: inactive; HP1b binding inh: inactive; JMJD2A Tudor inh: inactive; G9a block: 22.4µM; GLS inhibitor: inactive

Results for COc1cccc(CNC(=O)c2ccc(-c3nc(CS(=O)(=O)c4ccccc4)c(C)o3)cc2)c1 ?
BAZ2B inh: inactive; HP1b binding inh: inactive; JMJD2A Tudor inh: inactive; G9a block: inactive; GLS inhibitor: inactive

How did COCCOC(=O)C1=C(C)NC2=C(C(=O)CCC2)C1c1ccc(N(C)C)cc1 (stereo not drawn) do in these assays?
BAZ2B inh: inactive; HP1b binding inh: inactive; JMJD2A Tudor inh: inactive; G9a block: inconclusive; GLS inhibitor: inactive

How did COc1ccc(C(=O)Oc2ccc(C(c3c(C)[nH][nH]c3=O)c3c(C)[nH][nH]c3=O)cc2)cc1 do in these assays?
BAZ2B inh: inactive; HP1b binding inh: inactive; JMJD2A Tudor inh: inactive; G9a block: inactive; GLS inhibitor: inactive

What do the screens show for `COc1ccc(OC)c(C(O)c2ncc(-c3ccccc3OC)[nH]2)c1` (stereo not drawn)?
GLS inhibitor: inactive

How did CS(=O)(=O)Nc1nc2n(n1)C(c1ccccc1)C=C(c1ccc(Br)cc1)N2 (stereo not drawn) do in these assays?
BAZ2B inh: inactive; HP1b binding inh: inactive; JMJD2A Tudor inh: inactive; G9a block: inconclusive; GLS inhibitor: inactive

How did CC(C)c1ccc(/C=N/n2c(-c3ccccc3)n[nH]c2=S)cc1 do in these assays?
BAZ2B inh: inactive; HP1b binding inh: inactive; JMJD2A Tudor inh: inconclusive; G9a block: inactive[0.501 µM]; GLS inhibitor: inconclusive

Results for COc1cccc(OC)c1OCCN(C)C ?
BAZ2B inh: 35µM; HP1b binding inh: inconclusive; JMJD2A Tudor inh: 1µM; G9a block: inconclusive; GLS inhibitor: inactive

What do the screens show for `Cc1nn(C(C)C(=O)Nc2sc3c(c2C#N)CCCC3)c(C)c1[N+](=O)[O-]` (stereo not drawn)?
BAZ2B inh: inactive; HP1b binding inh: inactive; JMJD2A Tudor inh: inactive; G9a block: inconclusive; GLS inhibitor: inactive

What do the screens show for `Cc1cc(-c2n[nH]c(=S)n2Cc2ccco2)nn1C`?
BAZ2B inh: inactive; HP1b binding inh: inactive; JMJD2A Tudor inh: 6.3µM; G9a block: 8.9µM; GLS inhibitor: inactive

What do the screens show for `COc1ccc(N(CC(=O)NCc2ccccc2Cl)S(=O)(=O)c2c(C)[nH]c(=O)[nH]c2=O)cc1`?
BAZ2B inh: inactive; HP1b binding inh: inactive; JMJD2A Tudor inh: inactive; G9a block: inactive; GLS inhibitor: inactive
